# Results from publication PMC7862700, “An all-to-all approach to the identification of sequence-specific readers for epigenetic DNA modifications on cytosine”.
# Legend:
# Experiment in all cases: DAPPL (digital affinity profiling via proximity ligation, sequencing); 10 mM Tris-HCl pH 7.5, 50 mM NaCl, 1 mM DTT, 4% glycerol, room temperature, 30 min; GST-TFs on glutathione beads, 16-mer random dsDNA library, 0.1% formaldehyde crosslink after washing; high values mean tight binding
# Settings in all cases: protein: recombinant; tags: N-terminal GST; dsDNA, one strand shown
# FLI1 = target: T1, FLI1 (Homo sapiens, UniProt Q01543 1-452)
# T1 sequence: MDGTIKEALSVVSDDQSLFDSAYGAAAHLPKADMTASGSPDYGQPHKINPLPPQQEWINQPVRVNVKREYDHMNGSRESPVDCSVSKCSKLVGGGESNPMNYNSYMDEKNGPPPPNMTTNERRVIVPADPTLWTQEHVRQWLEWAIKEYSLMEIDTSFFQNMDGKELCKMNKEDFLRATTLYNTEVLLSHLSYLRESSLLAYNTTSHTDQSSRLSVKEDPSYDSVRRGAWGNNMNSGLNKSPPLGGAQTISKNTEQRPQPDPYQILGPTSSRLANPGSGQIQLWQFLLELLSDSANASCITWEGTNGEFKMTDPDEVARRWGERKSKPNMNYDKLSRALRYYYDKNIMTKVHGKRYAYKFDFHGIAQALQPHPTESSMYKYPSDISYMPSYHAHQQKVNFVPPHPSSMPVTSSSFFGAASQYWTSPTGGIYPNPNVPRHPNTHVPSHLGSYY
# Summary of the method: (§1)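 Binding signal is each hexamer's read frequency for a factor divided by its frequency in the tag-only sample. The factors were GST-fused human transcription factors from yeast, captured on glutathione beads, DNA-barcoded and pooled with that sample. Pools were incubated with 200 nmole of a random double-stranded 16-mer DNA library in Tris/NaCl/DTT/glycerol buffer at room temperature for 30 min, then washed, crosslinked with 0.1% formaldehyde, proximity-ligated with BsaI/T4 ligase (1 h, 37 °C), PCR-amplified and sequenced on an Illumina NextSeq500.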
# ELK1 = target: T2, ELK1 (Homo sapiens, UniProt P19419 1-428)
# T2 sequence: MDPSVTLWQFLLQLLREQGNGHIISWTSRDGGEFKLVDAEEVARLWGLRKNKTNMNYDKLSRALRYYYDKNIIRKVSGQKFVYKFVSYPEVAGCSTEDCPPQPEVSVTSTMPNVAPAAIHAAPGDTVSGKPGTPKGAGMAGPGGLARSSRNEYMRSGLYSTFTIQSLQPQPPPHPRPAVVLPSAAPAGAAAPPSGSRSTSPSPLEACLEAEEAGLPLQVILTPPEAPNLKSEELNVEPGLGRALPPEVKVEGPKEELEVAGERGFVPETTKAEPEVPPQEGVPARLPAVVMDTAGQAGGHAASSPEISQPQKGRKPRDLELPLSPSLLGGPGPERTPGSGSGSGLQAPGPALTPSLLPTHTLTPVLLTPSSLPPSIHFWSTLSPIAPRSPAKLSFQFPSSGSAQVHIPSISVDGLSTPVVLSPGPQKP
# Summary of the method: as §1
# GABPA = target: T3, GABPA (Homo sapiens, UniProt Q06546 1-454)
# T3 sequence: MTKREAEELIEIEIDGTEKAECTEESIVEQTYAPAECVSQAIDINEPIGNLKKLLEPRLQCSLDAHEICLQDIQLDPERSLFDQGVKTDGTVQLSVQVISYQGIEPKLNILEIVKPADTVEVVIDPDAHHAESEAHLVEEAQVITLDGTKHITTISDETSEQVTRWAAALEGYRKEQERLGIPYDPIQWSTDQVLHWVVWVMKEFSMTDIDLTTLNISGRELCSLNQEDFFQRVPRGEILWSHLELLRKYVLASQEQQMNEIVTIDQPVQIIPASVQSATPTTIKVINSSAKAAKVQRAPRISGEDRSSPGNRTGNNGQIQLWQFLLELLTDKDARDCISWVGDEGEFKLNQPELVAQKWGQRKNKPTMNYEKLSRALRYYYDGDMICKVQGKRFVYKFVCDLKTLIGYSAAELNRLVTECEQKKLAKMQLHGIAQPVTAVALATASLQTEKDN
# Summary of the method: as §1
# ERG = target: T4, ERG (Homo sapiens, UniProt P11308 1-479)
# T4 sequence: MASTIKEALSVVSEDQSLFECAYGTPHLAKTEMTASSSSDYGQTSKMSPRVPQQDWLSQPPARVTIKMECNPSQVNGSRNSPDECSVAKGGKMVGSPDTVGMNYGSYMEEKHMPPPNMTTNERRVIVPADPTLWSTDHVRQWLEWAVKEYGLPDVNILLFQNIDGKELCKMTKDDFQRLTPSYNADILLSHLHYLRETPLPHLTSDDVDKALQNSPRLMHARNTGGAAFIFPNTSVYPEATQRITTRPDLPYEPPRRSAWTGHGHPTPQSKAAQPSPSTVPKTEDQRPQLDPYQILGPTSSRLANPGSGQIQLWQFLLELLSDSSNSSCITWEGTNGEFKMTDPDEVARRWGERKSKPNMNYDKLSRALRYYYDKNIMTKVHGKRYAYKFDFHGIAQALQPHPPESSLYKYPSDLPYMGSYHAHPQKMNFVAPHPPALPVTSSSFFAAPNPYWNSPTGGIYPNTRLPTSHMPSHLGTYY
# Summary of the method: as §1
# ELF1 = ELF1 (Homo sapiens, UniProt P32519 1-619)
# Chain of ELF1 (P32519 whole entry): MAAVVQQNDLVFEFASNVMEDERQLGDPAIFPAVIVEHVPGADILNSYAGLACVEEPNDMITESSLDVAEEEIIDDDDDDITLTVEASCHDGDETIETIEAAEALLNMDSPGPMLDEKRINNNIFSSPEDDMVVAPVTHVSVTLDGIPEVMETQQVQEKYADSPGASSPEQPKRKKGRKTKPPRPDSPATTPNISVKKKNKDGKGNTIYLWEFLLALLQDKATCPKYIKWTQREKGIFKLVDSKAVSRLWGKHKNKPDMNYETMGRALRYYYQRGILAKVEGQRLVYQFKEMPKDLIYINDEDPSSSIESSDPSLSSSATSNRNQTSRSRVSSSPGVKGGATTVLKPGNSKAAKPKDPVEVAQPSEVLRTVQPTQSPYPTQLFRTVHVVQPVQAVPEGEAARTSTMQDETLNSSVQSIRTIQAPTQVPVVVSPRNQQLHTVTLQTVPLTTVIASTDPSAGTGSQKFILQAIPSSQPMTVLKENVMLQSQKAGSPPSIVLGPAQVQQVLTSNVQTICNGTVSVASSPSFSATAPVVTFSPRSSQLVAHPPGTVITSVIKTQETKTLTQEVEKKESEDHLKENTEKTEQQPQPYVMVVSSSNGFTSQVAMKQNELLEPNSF
# Summary of the method: as §1
# EHF = target: T5, EHF (Homo sapiens, UniProt Q9NZC4 1-300)
# T5 sequence: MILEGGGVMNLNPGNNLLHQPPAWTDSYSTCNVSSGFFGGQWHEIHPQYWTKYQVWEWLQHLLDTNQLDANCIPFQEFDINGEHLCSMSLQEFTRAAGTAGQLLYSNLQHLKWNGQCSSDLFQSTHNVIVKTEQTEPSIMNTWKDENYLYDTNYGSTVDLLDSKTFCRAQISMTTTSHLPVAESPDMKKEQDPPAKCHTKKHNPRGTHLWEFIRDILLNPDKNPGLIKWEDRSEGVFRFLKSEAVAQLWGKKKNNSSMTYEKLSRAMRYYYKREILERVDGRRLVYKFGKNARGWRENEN
# Summary of the method: as §1
# SPI1 = SPI1 (Homo sapiens, UniProt P17947 1-270)
# Summary of the method: as §1
# SPIB = SPIB (Homo sapiens, UniProt Q01892 1-262)
# Chain of SPIB (Q01892 whole entry): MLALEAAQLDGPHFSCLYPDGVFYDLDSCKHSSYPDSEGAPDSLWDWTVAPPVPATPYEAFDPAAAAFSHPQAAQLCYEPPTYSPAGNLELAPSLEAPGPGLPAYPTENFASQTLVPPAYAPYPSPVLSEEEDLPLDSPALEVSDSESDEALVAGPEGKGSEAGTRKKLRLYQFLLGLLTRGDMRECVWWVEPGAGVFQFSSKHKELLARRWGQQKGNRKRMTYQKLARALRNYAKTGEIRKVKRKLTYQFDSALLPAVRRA
# Summary of the method: as §1
# ELK3 = target: T6, ELK3 (Homo sapiens, UniProt P41970 1-407)
# T6 sequence: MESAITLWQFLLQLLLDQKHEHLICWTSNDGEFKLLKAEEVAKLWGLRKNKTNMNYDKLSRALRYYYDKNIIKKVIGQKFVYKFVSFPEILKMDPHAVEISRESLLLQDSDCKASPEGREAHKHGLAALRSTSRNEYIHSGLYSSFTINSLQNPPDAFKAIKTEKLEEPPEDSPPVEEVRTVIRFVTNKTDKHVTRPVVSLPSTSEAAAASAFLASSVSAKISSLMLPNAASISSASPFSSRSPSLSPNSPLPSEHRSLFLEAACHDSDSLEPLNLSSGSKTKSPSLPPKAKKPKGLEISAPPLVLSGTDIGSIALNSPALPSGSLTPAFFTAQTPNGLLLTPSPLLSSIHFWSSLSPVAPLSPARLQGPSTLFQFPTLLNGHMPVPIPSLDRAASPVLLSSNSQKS
# Summary of the method: as §1
Sequence,binding signal (FLI1),binding signal (ELK1),binding signal (GABPA),binding signal (ERG),binding signal (ELF1),binding signal (EHF),binding signal (SPI1),binding signal (SPIB),binding signal (ELK3)
AAGTAT,"1.44 fold enrichment (6-mer frequency, TF over GST control)","1.4 fold enrichment (6-mer frequency, TF over GST control)","1.4 fold enrichment (6-mer frequency, TF over GST control)","1.42 fold enrichment (6-mer frequency, TF over GST control)","1.36 fold enrichment (6-mer frequency, TF over GST control)","1.43 fold enrichment (6-mer frequency, TF over GST control)","1.36 fold enrichment (6-mer frequency, TF over GST control)","1.48 fold enrichment (6-mer frequency, TF over GST control)","1.46 fold enrichment (6-mer frequency, TF over GST control)"
TAATAT,"1.36 fold enrichment (6-mer frequency, TF over GST control)","1.25 fold enrichment (6-mer frequency, TF over GST control)","1.3 fold enrichment (6-mer frequency, TF over GST control)","1.25 fold enrichment (6-mer frequency, TF over GST control)","1.27 fold enrichment (6-mer frequency, TF over GST control)","1.3 fold enrichment (6-mer frequency, TF over GST control)","1.23 fold enrichment (6-mer frequency, TF over GST control)","1.21 fold enrichment (6-mer frequency, TF over GST control)","1.33 fold enrichment (6-mer frequency, TF over GST control)"
ATCCTT,"1.72 fold enrichment (6-mer frequency, TF over GST control)","1.62 fold enrichment (6-mer frequency, TF over GST control)","1.64 fold enrichment (6-mer frequency, TF over GST control)","1.78 fold enrichment (6-mer frequency, TF over GST control)","1.6 fold enrichment (6-mer frequency, TF over GST control)","1.68 fold enrichment (6-mer frequency, TF over GST control)","1.7 fold enrichment (6-mer frequency, TF over GST control)","1.67 fold enrichment (6-mer frequency, TF over GST control)","1.68 fold enrichment (6-mer frequency, TF over GST control)"
CCTACT,"1.73 fold enrichment (6-mer frequency, TF over GST control)","1.61 fold enrichment (6-mer frequency, TF over GST control)","1.53 fold enrichment (6-mer frequency, TF over GST control)","1.54 fold enrichment (6-mer frequency, TF over GST control)","1.73 fold enrichment (6-mer frequency, TF over GST control)","1.69 fold enrichment (6-mer frequency, TF over GST control)","1.77 fold enrichment (6-mer frequency, TF over GST control)","1.76 fold enrichment (6-mer frequency, TF over GST control)","1.55 fold enrichment (6-mer frequency, TF over GST control)"
TGATGG,"1.24 fold enrichment (6-mer frequency, TF over GST control)","1.27 fold enrichment (6-mer frequency, TF over GST control)","1.29 fold enrichment (6-mer frequency, TF over GST control)","1.24 fold enrichment (6-mer frequency, TF over GST control)","1.24 fold enrichment (6-mer frequency, TF over GST control)","1.31 fold enrichment (6-mer frequency, TF over GST control)","1.28 fold enrichment (6-mer frequency, TF over GST control)","1.39 fold enrichment (6-mer frequency, TF over GST control)","1.16 fold enrichment (6-mer frequency, TF over GST control)"
TCCATT,"1.34 fold enrichment (6-mer frequency, TF over GST control)","1.16 fold enrichment (6-mer frequency, TF over GST control)","1.3 fold enrichment (6-mer frequency, TF over GST control)","1.31 fold enrichment (6-mer frequency, TF over GST control)","1.26 fold enrichment (6-mer frequency, TF over GST control)","1.27 fold enrichment (6-mer frequency, TF over GST control)","1.33 fold enrichment (6-mer frequency, TF over GST control)","1.39 fold enrichment (6-mer frequency, TF over GST control)","1.26 fold enrichment (6-mer frequency, TF over GST control)"
CTTTGC,"1.4 fold enrichment (6-mer frequency, TF over GST control)","1.29 fold enrichment (6-mer frequency, TF over GST control)","1.39 fold enrichment (6-mer frequency, TF over GST control)","1.46 fold enrichment (6-mer frequency, TF over GST control)","1.32 fold enrichment (6-mer frequency, TF over GST control)","1.32 fold enrichment (6-mer frequency, TF over GST control)","1.21 fold enrichment (6-mer frequency, TF over GST control)","1.32 fold enrichment (6-mer frequency, TF over GST control)","1.33 fold enrichment (6-mer frequency, TF over GST control)"
GTTATT,"1.16 fold enrichment (6-mer frequency, TF over GST control)","1.23 fold enrichment (6-mer frequency, TF over GST control)","1.17 fold enrichment (6-mer frequency, TF over GST control)","1.15 fold enrichment (6-mer frequency, TF over GST control)","1.05 fold enrichment (6-mer frequency, TF over GST control)","1.08 fold enrichment (6-mer frequency, TF over GST control)","1.28 fold enrichment (6-mer frequency, TF over GST control)","1.09 fold enrichment (6-mer frequency, TF over GST control)","1.23 fold enrichment (6-mer frequency, TF over GST control)"
